TDP1 cell CPT = DT40-hTDP1 cell growth loss with CPT | chicken DT40 Tdp1-/-;hTDP1 cells + 20 nM CPT, ATP luminescence, 48 h | AID 686979 | Potency, µM (titrated, usually from 46.2 µM), most hits filed as inhibitors | 420,000 tested, 12% active; further: nearly all actives have a fitted effect of over 55% in size
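Chicken DT40 Tdp1-/- cells complemented with human TDP1, 400 cells/well, exposed to compounds plus 20 nM camptothecin for at least 48 h at 37 C; viability read as ATP content by CellTiter-Glo luminescence.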
SW480 rereplic = DNA re-replication induction in SW480 cells; SW480 DNA re-replication, Hoechst DNA content imaging, 48 h; 340,000 tested, 1.8% active; Potency, µM (doses to about 46.1 µM), hits mostly activators; further: nearly all actives have a fitted effect of over 55% in size
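First, 250 cells per well were seeded. Next, compound or vehicle (23 nL) was pinned in, plates sat 48 hr at 37 C. Finally Hoechst was added for 40 min before fluorescence scanning.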
IL1B secr inh = blocks inflammasome-driven IL-1 beta release; THP-1 LPS/ATP IL-1B secretion, AlphaLISA, 16 h; active compounds read low; activity change, % at 57.5 µM; 360,000 tested, 4.7% active; in the data active means activity change below about -50%; inconclusive means mostly about -30% to -49%
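THP-1 cells pretreated 1 hr with compounds (up to 57.5 uM final), then stimulated with LPS (250 ng/mL final) plus ATP (1.25 mM final); secreted IL-1B measured by AlphaLISA after 16 hr, decreased signal indicating inhibition.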
BCR signal inh = inhibitors of chronic active B-cell receptor signaling | AID 493014 | ABC-DLBCL IkBa-CBG/CBR reporter, luminescence ratio, 4 h | Potency, µM (highest dose often 46.1 µM), hits mostly inhibitors | 340,000 tested, 0.05% active; active means well fitted inhibition curve with a large enough effect in the signal ratio, with a control signal flat, not every such curve was filed as active; inconclusive means small, poorly fitted or top-dose-only effect, or effect the other way, or a change in a side signal; the % refers to the signal ratio
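TMD8 human ABC-DLBCL cells with doxycycline-inducible IκBα–green luciferase fusion and unfused red luciferase, in 0.5% FBS medium; compounds up to 46 uM, 4 h at 37C. Green/red luminescence ratio, filter-overlap corrected, fitted to concentration-response curves.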
MCF10A rereplic = DNA re-replication induction in MCF 10a cells. AID 624296. MCF 10A DNA re-replication, Hoechst nuclear intensity, 48 h. Potency, µM (top dose mostly 46.1 µM), hits mostly activators. 350,000 tested, 2.9% active; further: nearly all actives have a fitted effect of over 50% in size
TDP1 cell noCPT = qHTS for Inhibitors of human tyrosyl-DNA phosphodiesterase 1 (TDP1): qHTS in cells in absence of CPT; DT40 Tdp1-/- hTDP1 cells, no CPT, ATP luminescence, 48 h; Potency, µM (series often up to 46.2 µM), hits mostly inhibitors; 420,000 tested, 15% active; further: nearly all actives have a fitted effect of over 55% in size
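Compound effects on proliferation are scored in DT40 Tdp1-/-;hTDP1 cells in the absence of CPT. ATP levels (CellTiter-Glo luminescence) are recorded after a ≥48 hr, 37 °C incubation.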
Hits are given with their value; - = inactive; ? = inconclusive; . = not tested or not shown; [ ] = remark or other dose. Rows were chosen to be rich in hits. Some 19% of all compounds tested hit in one or more screens of this group. Unless noted, the call rests on the fitted dose curve; in most records, active means well fitted curve in the direction sought with a large enough effect; inconclusive means small, poorly fitted or top-dose-only effect, or another doubt; inactive means no such curve, though single readings can be large; an effect the other way counts as inactive or inconclusive.

SMILES	TDP1 cell CPT	SW480 rereplic	IL1B secr inh	BCR signal inh	MCF10A rereplic	TDP1 cell noCPT
CC1=C(CC/C(C)=N/NC(N)=S)C(C)(C)CCC1	3.98µM	11.2µM	-	?	12.6µM	3.16µM
CC(C)C(NS(=O)(=O)c1cccc2nsnc12)C(=O)N1CCCCC1 (centres undefined)	-	-	-	-	-	-
O=C(O)C1(c2ccccc2)CCN(S(=O)(=O)c2cccc(Cl)c2)CC1	-	-	-	-	-	-
O=C(Nc1nnc([C@@H]2C[C@H](O)[C@@H](CO)O2)s1)c1cccc(C(F)(F)F)c1	-	.	-	.	.	-
COc1ccc(N2CCN(C(=S)NC(C)c3ccccc3)CC2)cc1 (centres undefined)	?	-	-	-	-	15µM
CC(C)n1cc(CNC(=O)C2CCC(=O)N(Cc3ccccc3F)C2)cn1 (centres undefined)	-	-	-	-	-	-
COc1ccc(/C=C/c2nc3cc(-c4ccccc4)ccc3o2)cc1O	9.2µM	18µM	-	-	5.8µM	9.2µM
CCC1CN(S(=O)(=O)c2cc(-c3cc(C)no3)ccc2OC)c2cc(C)ccc2O1 (centres undefined)	18µM	?	-	-	-	23µM
CCn1c2c(c3cc(OCC(C)C)ccc31)CCCC2=O	16µM	-	?	?	-	21µM
CCCc1[nH]n(-c2nc3ccccc3s2)c(=O)c1C=NCC(C)C	?	-	-58	?	-	23µM
CCCSc1ncc(Cl)c(C(=O)Nc2ccc(S(=O)(=O)N3CCCCC3C)cc2)n1 (centres undefined)	?	.	.	.	.	8.2µM
Cc1sc2ncnc(SCC(=O)c3ccc4c(c3)OCCO4)c2c1-c1ccccc1	6.5µM	.	-	-	-	9.2µM
CCOc1ccc(CCNC(=O)COC(=O)c2cccs2)cc1OCC	-	-	-	-	-	-
O=C(COc1ccccc1Cl)Nc1ccc2nc(SCC(=O)N3CCOCC3)sc2c1	?	.	.	.	.	4.1µM
CC(C)(C)c1cc(NC(=O)Nc2ccc(Br)cc2Cl)no1	21µM	-	-57	-	?	?
O=C(c1cc(C2CCCCN2C(=O)OCCF)on1)N1CCOCC1 (centres undefined)	-	.	-	.	.	-
Cc1ccc2[nH]c3c(N4CCCCCC4)ncnc3c2c1	.	.	.	-	.	.
CCOc1ccc(NC(=O)CC2C(=O)N(c3ccc(C)cc3)C(=O)N2C2CCCCC2)cc1 (centres undefined)	18µM	.	.	.	.	?
Cn1c(SCc2nc3ccccc3[nH]2)nnc1-c1cnccn1	-	-	-	-	-	-
Cc1ccc2oc(-c3cccc(NC(=O)c4ccc(Br)o4)c3C)nc2c1	?	-	-	?	?	?
N=C1C(c2nc3ccccc3[nH]2)=C(O)CN1c1ccccc1	?	?	-	?	?	23µM
CCOC(=O)c1c(C)nc(-c2ccccc2)nc1N	-	-	-	-	-	-
COc1cc2ccccc2cc1C(=O)N1CCN(C(C)=O)CC1	-	?	-	-	-	-
C=CCn1c(=O)c2c3c(sc2n2c(Nc4ccc(OC)cc4)nnc12)CCCC3	9.2µM	-	-71	?	-	8.2µM
COc1ccccc1N1CCN(CCS(=O)(=O)c2cc(Cl)ccc2Cl)CC1	?	.	-	.	.	?
CC(C)(C)c1csc(NC(=O)CCc2ccccc2)n1	?	?	-54	?	?	?
COc1ccc(O)c(/C=N\NC(=O)CCn2nnc3ccccc32)c1	?	?	-	?	?	23µM
